# Records with an inconclusive call do not appear. A call without a number means that no potency is given here. Calls of active or inactive are those of the source. Unless noted, calls come from the whole dose curve.
# How the values were obtained:
# [1] = Nuclear factor erythroid 2-related factor 2/antioxidant responsive element (Nrf2/ARE) small molecule agonists: qHTS cell viability counter screen in human keratinocytes (AID 1919968; active = well fitted curve in the direction sought with a large enough effect in the repeat runs; an effect the other way counts as inactive or inconclusive; note: nearly all actives have a fitted effect of over 55% in size; note: potency is the fitted concentration of half-maximal effect)
# Outline: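 Fluorescence read-out from CellTiter-Fluor after 1 h at 37 C. Wells held HaCaT-derived ARE-luciferase reporter cells (1,500/well) treated 23 h with DMSO-dissolved compounds. Run in the same wells as the luciferase agonist read.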
# [2] = Nuclear factor erythroid 2-related factor 2/antioxidant responsive element (Nrf2/ARE) small molecule agonists: luciferase reporter gene qHTS assay in human keratinocytes (AID 1919969); note: nearly all actives have a fitted effect of over 35% in size
# [3] = target: Gonadotropin-releasing hormone receptor (Homo sapiens) (UniProt P30968); test: Human gonadotropin-releasing hormone receptor (GnRHR) small molecule agonists, calcium flux assay in GnRHR-HEK293 cells (AID 1920063); note: nearly all actives have a fitted effect of over 35% in size; note: potency is the fitted concentration of half-maximal effect
# Sequence of Gonadotropin-releasing hormone receptor (Homo sapiens) (P30968 whole entry, looked up): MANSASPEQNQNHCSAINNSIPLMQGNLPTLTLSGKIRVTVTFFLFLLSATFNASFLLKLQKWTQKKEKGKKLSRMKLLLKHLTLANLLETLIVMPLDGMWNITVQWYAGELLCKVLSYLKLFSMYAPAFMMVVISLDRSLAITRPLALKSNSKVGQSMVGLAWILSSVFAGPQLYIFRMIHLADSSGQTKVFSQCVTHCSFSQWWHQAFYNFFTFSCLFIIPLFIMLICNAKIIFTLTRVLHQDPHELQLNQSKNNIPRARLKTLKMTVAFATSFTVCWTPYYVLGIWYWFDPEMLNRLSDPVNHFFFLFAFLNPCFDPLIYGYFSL
# Outline: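 Calcium-dye fluorescence, Ex/Em=480/540, recorded every 1 sec over 3 min after compound addition to GnRHR-HEK293 cells. Cells had been seeded 18 hours earlier and dye-loaded for 1 hour at 37 C. Fifteen concentrations, triplicates.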
# [4] = target: KiSS-1 receptor (Homo sapiens) (UniProt Q969F8); test: Human kisspeptin (KISS1R) small molecule agonists, calcium flux assay in KISS1R-HEK293 cells (AID 1920064; active = well fitted curve in the direction sought with a large enough effect in the repeat runs; an effect the other way counts as inactive or inconclusive)
# Sequence of KiSS-1 receptor (Homo sapiens) (Q969F8 whole entry, looked up): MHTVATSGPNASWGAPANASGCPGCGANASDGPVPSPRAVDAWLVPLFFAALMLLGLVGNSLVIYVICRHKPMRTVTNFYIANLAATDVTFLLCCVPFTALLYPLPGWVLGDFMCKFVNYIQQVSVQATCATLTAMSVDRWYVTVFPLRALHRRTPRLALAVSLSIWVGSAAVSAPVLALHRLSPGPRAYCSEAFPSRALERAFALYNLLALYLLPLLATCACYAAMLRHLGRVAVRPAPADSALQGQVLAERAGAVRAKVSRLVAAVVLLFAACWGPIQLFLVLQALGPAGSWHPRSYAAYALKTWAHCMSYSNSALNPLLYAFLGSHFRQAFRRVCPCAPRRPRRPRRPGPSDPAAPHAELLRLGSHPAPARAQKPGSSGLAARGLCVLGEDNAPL
# Outline: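 Calcium flux read-out: kinetic fluorescence at Ex/Em=480/540, 1 s intervals over 3 min, after pin-tool compound addition to dye-loaded KISS1R-HEK293 cells. Fifteen concentrations, triplicates.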
# [5] = G protein-coupled receptor (GPCR) small molecule agonists, calcium flux assay: HEK293 wild type cell line counter screen (AID 1920065)
# Outline: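 Agonist mode; 18 h seeding at 37 C, 1 h dye load at 37 C; compounds pinned from DMSO, ATP as positive control; kinetic fluorescence 480/540 nm, 3 min, 1 s reads; 15 concentrations, triplicate.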
# [6] = p53 small molecule agonists, cell-based qHTS assay with human liver microsomes (AID 1963577)
# Outline: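 Cells carrying a p53-responsive bla reporter were rested 5 h (37 C, 5% CO2) before compound transfer. Human liver microsomes plus NADPH, 0.5 mg/mL final apiece, supplied metabolism during the 16 h 37 C exposure.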
# [7] = p53 small molecule agonists, cell-based qHTS assay with rat liver microsomes (AID 1963578)
# Outline: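 Fluorescence from a beta-lactamase reporter under a p53 response element was measured after cells had been incubated 16 h at 37 C with test compound and rat liver microsomes plus NADPH (0.5 mg/mL final each).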
# [8] = p53 small molecule agonists, cell-based qHTS assay with human liver microsomes: qHTS cell viability counter screen (AID 1963579); note: nearly all actives have a fitted effect of over 45% in size; note: potency is the fitted concentration of half-maximal effect
# Outline: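 Seed p53RE-bla cells at 4,000 per well; incubate 5 h at 37 C; add compound, human liver microsomes and NADPH; incubate 16 h at 37 C; add CellTiter-Glo; after 30 min at room temperature, read luminescence.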
# [9] = p53 small molecule agonists, cell-based qHTS assay with rat liver microsomes: qHTS cell viability counter screen (AID 1963580); note: nearly all actives have a fitted effect of over 45% in size; note: potency is the fitted concentration of half-maximal effect
# Outline: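 Counter screen for cytotoxicity under metabolic activation: rat liver microsomes and NADPH, 0.5 mg/mL final each, added with compounds to p53RE-bla HCT-116 cells; 16 h at 37 C, then ATP luminescence read.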
# [10] = p53 small molecule agonists, cell-based qHTS assay: qHTS cell viability counter screen (AID 1963581); note: nearly all actives have a fitted effect of over 45% in size; note: potency is the fitted concentration of half-maximal effect
# Outline: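 Cytotoxicity read-out: ATP-based luminescence (CellTiter-Glo, 30 min RT) measured in the same wells as the p53 reporter assay, HCT-116 p53RE-bla cells, 16 h compound exposure at 37 C.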
# [11] = target: 5-hydroxytryptamine receptor 2A (Homo sapiens) (UniProt P28223); test: 5-hydroxytryptamine receptor 2A (HTR2A) small molecule antagonists, cell-based qHTS assay (AID 1963586); note: nearly all actives have a fitted effect of over 45% in size; note: potency is the fitted concentration of half-maximal effect
# Sequence of 5-hydroxytryptamine receptor 2A (Homo sapiens) (P28223 whole entry, looked up): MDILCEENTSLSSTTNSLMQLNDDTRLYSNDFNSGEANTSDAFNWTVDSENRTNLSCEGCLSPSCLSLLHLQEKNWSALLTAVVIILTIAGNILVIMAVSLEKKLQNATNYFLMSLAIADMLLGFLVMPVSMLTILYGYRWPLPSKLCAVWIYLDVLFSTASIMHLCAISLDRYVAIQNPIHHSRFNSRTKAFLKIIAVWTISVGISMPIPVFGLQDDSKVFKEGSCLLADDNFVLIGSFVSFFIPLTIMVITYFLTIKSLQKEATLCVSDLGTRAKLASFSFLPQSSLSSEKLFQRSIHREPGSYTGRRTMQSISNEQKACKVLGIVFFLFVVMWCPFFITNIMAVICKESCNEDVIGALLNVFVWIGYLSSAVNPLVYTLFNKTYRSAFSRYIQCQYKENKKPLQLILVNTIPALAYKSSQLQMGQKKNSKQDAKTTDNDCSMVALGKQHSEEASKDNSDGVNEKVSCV
# Outline: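 CHO cells stably expressing human HTR2A were plated for 18 h at 37 C, then loaded with calcium dye for 1 h. Compounds were preincubated 5 min at room temperature before DOI (4 nM solution) was added. Kinetic fluorescence was read for 3 min.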
# [12] = target: Muscarinic acetylcholine receptor M1 (Homo sapiens) (UniProt P11229); test: Cholinergic receptor muscarinic 1 (CHRM1) small molecule antagonists, cell-based qHTS assay (AID 1963588); note: nearly all actives have a fitted effect of over 40% in size; note: potency is the fitted concentration of half-maximal effect
# Sequence of Muscarinic acetylcholine receptor M1 (Homo sapiens) (P11229 whole entry, looked up): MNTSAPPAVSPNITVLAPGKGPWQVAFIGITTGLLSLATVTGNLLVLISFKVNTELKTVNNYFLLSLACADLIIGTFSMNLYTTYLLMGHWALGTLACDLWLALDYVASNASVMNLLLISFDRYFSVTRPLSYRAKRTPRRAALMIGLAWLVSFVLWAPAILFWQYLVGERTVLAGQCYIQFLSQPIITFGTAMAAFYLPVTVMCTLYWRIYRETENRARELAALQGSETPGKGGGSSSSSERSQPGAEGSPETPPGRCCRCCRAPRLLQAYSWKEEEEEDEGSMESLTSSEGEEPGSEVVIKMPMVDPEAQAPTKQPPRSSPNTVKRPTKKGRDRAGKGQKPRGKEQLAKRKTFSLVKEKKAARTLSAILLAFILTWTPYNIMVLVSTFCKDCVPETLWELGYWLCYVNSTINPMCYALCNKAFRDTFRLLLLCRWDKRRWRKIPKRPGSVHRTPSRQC
# Outline: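 Compounds were tested at 15 concentrations in three independent runs. Dye-loaded CHRM1-CHO cells were exposed 5 min at room temperature before stimulation by acetylcholine added at 50nM. Intracellular calcium was read kinetically on FDSS for 3 min.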
# [13] = target: Muscarinic acetylcholine receptor M1 (Homo sapiens) (UniProt P11229); test: Cholinergic receptor muscarinic 1 (CHRM1) small molecule agonists, cell-based qHTS assay (AID 1963589); note: nearly all actives have a fitted effect of over 35% in size
# Outline: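 Calcium flux read-out: kinetic fluorescence at 1 sec intervals after pin-tool compound addition to dye-loaded CHRM1-CHO cells (human M1). Agonist mode; 15 concentrations tested in triplicate independent runs.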
# [14] = target: Beta-2 adrenergic receptor (Homo sapiens) (UniProt P07550); test: Adrenergic beta2 receptor (ADRB2) small molecule antagonists, cell-based qHTS assay (AID 1963592); note: series mostly up to about 92 µM; nearly all actives have a fitted effect of over 50% in size
# Sequence of Beta-2 adrenergic receptor (Homo sapiens) (P07550 whole entry, looked up): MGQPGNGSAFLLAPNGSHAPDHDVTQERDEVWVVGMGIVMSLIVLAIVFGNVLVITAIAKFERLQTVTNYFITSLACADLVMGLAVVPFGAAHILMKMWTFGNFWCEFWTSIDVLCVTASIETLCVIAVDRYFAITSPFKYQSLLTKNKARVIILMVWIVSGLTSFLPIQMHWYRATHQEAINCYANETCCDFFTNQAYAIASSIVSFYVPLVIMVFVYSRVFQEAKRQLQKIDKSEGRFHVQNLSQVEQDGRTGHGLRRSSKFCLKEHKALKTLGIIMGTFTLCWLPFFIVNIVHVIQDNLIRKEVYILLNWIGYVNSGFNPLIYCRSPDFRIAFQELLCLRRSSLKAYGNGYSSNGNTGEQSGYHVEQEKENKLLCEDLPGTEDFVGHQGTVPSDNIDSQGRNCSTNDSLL
# Outline: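 Assay format: CHO-ADRB2 cells, 18-20hr seeding at 37C/5% CO2, then compound plus 1nM isoproterenol agonist mix for 0.5hr RT. Homogeneous time-resolved fluorescence cAMP detection after 1hr, expressed as 665/615 nm ratio.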
# [15] = target: D(2) dopamine receptor (Homo sapiens) (UniProt P14416); test: Dopamine D2 receptor (DRD2) small molecule agonists, cell-based qHTS assay (AID 1963594); note: nearly all actives have a fitted effect of over 35% in size
# Sequence of D(2) dopamine receptor (Homo sapiens) (P14416 whole entry, looked up): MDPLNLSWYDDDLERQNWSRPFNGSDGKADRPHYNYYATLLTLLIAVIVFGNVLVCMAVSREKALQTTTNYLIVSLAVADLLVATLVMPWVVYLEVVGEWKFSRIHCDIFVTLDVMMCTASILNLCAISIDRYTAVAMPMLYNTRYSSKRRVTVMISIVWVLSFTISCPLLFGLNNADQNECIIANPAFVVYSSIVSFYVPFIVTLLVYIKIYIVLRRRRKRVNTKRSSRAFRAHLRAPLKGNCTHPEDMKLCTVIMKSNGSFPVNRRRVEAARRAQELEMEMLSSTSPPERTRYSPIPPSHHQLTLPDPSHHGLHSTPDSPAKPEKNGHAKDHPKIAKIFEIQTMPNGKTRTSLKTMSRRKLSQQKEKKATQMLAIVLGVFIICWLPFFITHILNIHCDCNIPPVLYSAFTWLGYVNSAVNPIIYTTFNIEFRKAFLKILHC
# Outline: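 HEK293 cells stably expressing DRD2 were cultured 24 h at 37 C, then given Ro20-1724 (0.1 mM final) and compounds for 10 min at room temperature. NKH477 (200nM) was then added for 30 min. cAMP was read by HTRF.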
# [16] = target: D(2) dopamine receptor (Homo sapiens) (UniProt P14416); test: Dopamine D2 receptor (DRD2) small molecule antagonists, cell-based qHTS assay (AID 1963595; active = well fitted inhibition curve with a large enough effect in the signal ratio in the repeat runs, with a control signal flat; the % refers to the signal ratio; note: potency is the fitted concentration of half-maximal effect)
# Outline: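 HEK293 cells stably expressing DRD2 were preincubated with 0.1 mM Ro20-1724, then with compound for 10 min at room temperature. Cells were stimulated with 200 nM NKH477 plus 12 nM quinpirole for 30 min, and cAMP was read by HTRF.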
# [17] = target: 5-hydroxytryptamine receptor 2A (Homo sapiens) (UniProt P28223); test: 5-hydroxytryptamine receptor 2A (HTR2A) small molecule agonists, cell-based qHTS assay (AID 1963587); note: nearly all actives have a fitted effect of over 30% in size
# Outline: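 HTR2A-CHO cells, plated 18 h at 37 C/5% CO2, dye-loaded 1 h at 37 C; compounds in DMSO added by pin tool (agonist mode). Intracellular calcium flux read as kinetic fluorescence on FDSS over 2 min at 1 s intervals.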
# [18] = cAMP Responsive Elements (CRE) small molecule agonists, cell-based qHTS assay (AID 1963590)
# Outline: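 Beta-lactamase reporter readout: LiveBLAzer B/G FRET substrate, 2 h at room temperature, added after 3 h compound treatment of CRE-bla HEK 293T cells at 37 C/5% CO2.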
# [19] = cAMP Responsive Elements (CRE) small molecule antagonists, cell-based qHTS assay (AID 1963591; active = well fitted inhibition curve with a large enough effect in the signal ratio in the repeat runs, not every such curve was filed as active; the % refers to the signal ratio)
# Outline: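 HEK293T CRE-bla; 18 h preincubation; compound pin-transfer; NKH477 0.25 uM final, 3 h, 37 C; LiveBLAzer FRET substrate 2 h RT.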
# [20] = target: Beta-2 adrenergic receptor (Homo sapiens) (UniProt P07550); test: Adrenergic beta2 receptor (ADRB2) small molecule agonists, cell-based qHTS assay (AID 1963593);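 note: CHO cells stably overexpressing human ADRB2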
# Outline: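 CHO cells stably over-expressing ADRB2 were plated overnight at 37C, then dosed with compounds plus a stimulation mix containing 100uM IBMX and 25uM Ro-20-1724 for 0.5hr at room temperature. cAMP was measured by HTRF competition, 1hr.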
SMILES,Potency [1],Potency [2],Potency [3],outcome [4],outcome [5],Potency [6],Potency [7],Potency [8],Potency [9],Potency [10],Potency [11],Potency [12],Potency [13],Potency [14],Potency [15],Potency [16],Potency [17],Potency [18],Potency [19],Potency [20]
CCCCCCCCCCCC[N+](C)(C)CCCCCCCCCCCC,24.3 µM (active),inactive,inactive,inactive,inactive,inactive,inactive,inactive,40.8 µM (active),inactive,inactive,inactive,inactive,inactive,inactive,43.3 µM (active),,,,
O=C(OC1C[C@H]2CC[C@@H](C1)[N+]21CCCC1)C(O)(c1ccccc1)c1ccccc1 (some centres not stated),inactive,inactive,inactive,inactive,inactive,inactive,inactive,inactive,inactive,inactive,,0.0015 µM (active),inactive,inactive,inactive,inactive,inactive,inactive,inactive,inactive
CCCC[P+](C)(CCCC)CCCC,inactive,inactive,inactive,inactive,inactive,inactive,inactive,inactive,inactive,inactive,,inactive,inactive,inactive,inactive,inactive,inactive,,,inactive
CCCCNc1ccc(C(=O)OCCN(C)C)cc1,inactive,inactive,inactive,inactive,inactive,inactive,inactive,inactive,inactive,inactive,,,,inactive,inactive,inactive,,inactive,inactive,inactive
CCOC(=O)C1=C(C)NC(C)=C(C(=O)OC)C1c1cccc(Cl)c1Cl (configuration not stated),inactive,inactive,inactive,inactive,inactive,inactive,inactive,inactive,inactive,inactive,,,,,inactive,inactive,,inactive,inactive,
CN(C)CCN(Cc1ccsc1)c1ccccn1,inactive,inactive,inactive,inactive,inactive,inactive,inactive,inactive,inactive,inactive,,inactive,inactive,inactive,inactive,inactive,inactive,inactive,inactive,inactive
C/C=C/C(=O)Oc1c(CCCCCC(C)C)cc([N+](=O)[O-])cc1[N+](=O)[O-],17.2 µM (active),inactive,38.9 µM (active),inactive,inactive,inactive,inactive,14.5 µM (active),40.8 µM (active),11.5 µM (active),21.1 µM (active),,,inactive,inactive,inactive,,,,
Nc1cccc2c(=O)[nH][nH]c(=O)c12,inactive,inactive,inactive,inactive,inactive,inactive,inactive,inactive,inactive,inactive,,inactive,inactive,inactive,inactive,inactive,inactive,,inactive,

# Source: PubChem BioAssay (Tox21)
